The record followed here is PubChem BioAssay (NCI).

What all share (assay): NCI-60 one-dose screen, 48 h (100 = growth as untreated, 0 = no growth, -100 = all killed)
Conditions in all cases: 10 µM unless noted

Test [1] has as its system NCI-H23 lung.
Test [2] deals with NCI-H226 lung.
Test [3] relates to NCI-H322M lung.
For test [4], the system named is HOP-62 NSCLC.
The test system of test [5] is NCI-H460 lung.
Test [6] has as its system HOP-92 NSCLC.
Test [7] has as its system NCI-H522 lung.
The subject of test [8] is A549/ATCC NSCLC.
Test [9] has as its system 786-0 renal.
Test [10] relates to COLO 205 colon.
Test [11] concerns DU-145 prostate.
Test [12] deals with K-562 leukemia.
For test [13], the system named is MALME-3M melanoma.
Test [14] has as its system MDA-MB-231 breast.
Test [15] has as its system RXF 393 renal.
In test [16] the test system is SF-268 CNS.
Test [17] relates to SF-295 CNS.
Test [18] relates to SF-539 CNS.
The test system of test [19] is UACC-257 melanoma.
For test [20], the system named is M14 melanoma.

This is part of a sample that, as a whole, favours compounds with a hit. Of some 83,000 tested, about 20% had one in any assay.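 Percent growth is the endpoint: 0 to 100 indicates growth inhibition (40 means 60% inhibition), 0 means no net growth, and negative values indicate cell death.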 Values without a mark were called inactive. The source made the active and inactive calls. How the source made its calls: active means growth percent below 10; inactive means the rest.

In the case of `Cc1c2ccccc2nc2cc3c(cc12)[C@H]1CC[C@]2(C)C(=O)CC[C@H]2[C@@H]1CC3`, the growth in test [1] is 98.5%; in [2], 91.8%; in test [3], 98.5%; in [4], 105%; in [5], 97.3%; in [6], 86.9%. Further, the growth in [7] was 81.6%; in test [8], 86.5%; in [9], 98%; in test [10] it was 109%; in test [11] it was 106%; in [12], 90.2%. Besides, the growth was 108% in test [13]; 91.6% in test [14]; 101% in test [15]; 89.5% in test [16]; 99.9% in test [17]; 96.5% in test [18]. Further, the figures for the growth in test [19] and in test [20] were 98.3% and 102%, respectively.
Consider `CC(C)CCC[C@@H](C)[C@H]1CC[C@H]2[C@@H]3CC=C4c5sc(Nc6cc(C(F)(F)F)cc(C(F)(F)F)c6)nc5CC[C@]4(C)[C@H]3CC[C@]12C`, for which the growth in test [1] was 93.4%; in test [2], 104%; in [3], 99.1%; in test [4], 81.9%; in [5] it was 105%; in test [6], 79%. Further, the growth in test [7] was 101%; in test [8], 92.1%; in test [9] it was 110%; in test [10] it was 99.8%; in test [11], 104%; in test [12] it was 101%. For the same compound, the growth in [13] is 94.8%; in [14], 108%; in test [15] it was 107%; in test [16], 101%; in test [17] it was 104%; in test [18], 98%. The growth is 99.2% in [19] and 98.6% in [20].
In the case of `CCN(CC)c1ccc(-c2cc(-c3cc(OC)c(OC)c(OC)c3)nc(N3CCC(O)CC3)c2C#N)cc1`, the growth is 0.411% (active) in test [1]; -36.2% (active) in test [2]; 18.1% in test [3]; 17.9% in test [4]; -32.8% (active) in test [5]; -17.6% (active) in test [6]. Further, the growth in test [7] was -52.3% (active); in [8], 0.627% (active); in test [9] it was -22% (active); in test [10] it was -60.9% (active); in [11], 1.59% (active); in test [12] it was 2.04% (active). Moreover, the growth in [13] is -49.2% (active); in test [14], -58.7% (active); in test [15], -13.3% (active); in [16], 0.835% (active); in test [17], -62.2% (active); in test [18] it was -44.3% (active). Further, the growth was -47.5% (active) in [19] and -56.4% (active) in test [20].
With `Nc1[nH]nc2nc(-c3ccccc3)n3c4ccccc4nc3c12`, the growth was 99.9% in test [1]; 95.6% in test [2]; 93% in test [3]; 95.7% in test [4]; 93% in test [5]; 122% in test [6]. For the same compound, the growth in test [7] was 82.7%; in test [8] it was 101%; in test [9] it was 106%; in test [10], 112%; in test [11], 117%; in test [12], 106%. The growth is 108% in test [13]; 97.9% in test [14]; 93.9% in [15]; 107% in test [16]; 93.2% in [17]; 103% in [18]. Also, the growth is 105% in [19] and 99.5% in test [20].
For `O=c1oc2c(cc1-c1ccccc1)c(=O)[nH]c1ccccc12`, the growth was 95.8% in test [1]; 102% in test [2]; 104% in [3]; 106% in test [4]; 105% in test [5]; 103% in test [6]. The growth in [7] is 94.2%; in [8] it was 97.7%; in test [9], 85.9%; in test [10], 107%; in test [11], 105%; in test [12], 89.2%. Also, the growth in [13] is 95.7%; in [14], 96.8%; in test [15], 102%; in test [16], 100%; in [17] it was 94.6%; in test [18], 106%. Moreover, the growth in test [19] is 100%; in [20] it was 99.7%.
On to `Cc1ccc(-c2nc(SCC(=O)N3CCN(c4cc5c(cc4F)c(=O)c(C(=O)O)cn5C4CC4)CC3)nc(Cl)c2C#N)cc1`, for which the growth in test [1] is 100%; in test [2] it was 104%; in test [3] it was 101%; in test [4], 90.4%; in [5], 103%; in test [6], 112%. Further, the growth in test [7] was 93.8%; in [8], 107%; in [9], 97.8%; in [10], 108%; in test [11], 106%; in [12] it was 98.2%. The growth in [13] is 106%; in test [14], 99.7%; in [15], 106%; in test [16], 93.5%; in test [17], 97.4%; in test [18], 100%. Further, the growth was 99.3% in test [19] and 99% in test [20].
In the case of `Nc1cc(C(=O)O)cc(-n2c(O)c(C=C3N=c4ccccc4=N3)sc2=S)c1`, the growth in [1] was 92.6%; in test [2], 85.4%; in [3], 99.2%; in [4], 100%; in test [5], 98%; in test [6], 81.6%. For the same compound, the growth was 92.7% in test [7]; 104% in test [8]; 102% in test [9]; 103% in [10]; 111% in [11]; 116% in test [12]. For the same compound, the growth in [13] was 96.9%; in [14], 89.4%; in test [15], 112%; in test [16] it was 97.6%; in test [17] it was 101%; in test [18] it was 97.3%. In addition, the growth in [19] was 102%; in test [20], 97.9%.
Take `Fc1cccc(-c2nc(-c3c[nH]c4ncccc34)cs2)c1`: the growth is 64.2% [100 µM] in test [1]; 53.1% [100 µM] in test [2]; 59.1% [100 µM] in test [3]; 48.9% [100 µM] in test [4]; 40.5% [100 µM] in test [5]; 38.3% [100 µM] in test [6]. In addition, the growth was 81.5% [100 µM] in test [7]; 33.9% [100 µM] in [8]; 62.3% [100 µM] in [9]; 76.9% [100 µM] in test [10]; 63.8% [100 µM] in test [11]; 94% [100 µM] in [12]. For the same compound, the growth was 0.186% [100 µM] (active) in [13]; 44.6% [100 µM] in [14]; 51.7% [100 µM] in [15]; 45.5% [100 µM] in test [16]; 17.2% [100 µM] in test [17]; 56.1% [100 µM] in test [18]. The growth was 99.3% [100 µM] in [19] and 22.2% [100 µM] in test [20].
As to `CC1(/C=C/c2ccc(-c3ccccc3)cc2)CCn2cnc3ncnc(c32)N1O` (stereo not given), the growth in [1] is 13%; in [2], 17%; in test [3], 26.9%; in test [4], 19.6%; in test [5] it was 3.93% (active); in [6], 52.3%. In addition, the growth was 26% in test [7]; 15.6% in test [8]; 1.88% (active) in [9]; 28% in test [10]; 21.4% in test [11]; 14.9% in test [12]. Also, the growth was 23.3% in test [13]; 53.9% in test [14]; 5.19% (active) in [15]; 16.6% in test [16]; 13.3% in test [17]; 1.19% (active) in test [18]. In addition, the growth in test [19] is 10.7%; in test [20], -2.25% (active).
As to `CN(C)CCCn1c2c(c3ccncc3c1=O)C(=O)c1ccccc1-2`, the growth is -23.1% (active) in test [1]; -53.1% (active) in test [2]; 21.2% in test [3]; -11.4% (active) in test [4]; -9.77% (active) in [5]; -18.1% (active) in test [6]. Besides, the growth in [7] is -22.5% (active); in test [8], 30.2%; in test [9] it was 5.98% (active); in test [10] it was 10.6%; in test [11] it was -8.23% (active); in test [12], -61.6% (active). Besides, the growth in test [13] is -55.8% (active); in test [14], 8.66% (active); in test [15], -15.7% (active); in [16], -15.3% (active); in test [17], 1.81% (active); in test [18], -17% (active). Further, the growth in [19] was -30.3% (active); in [20], -36.5% (active).
Regarding `O=C(Nc1ncc(Cc2ccccc2)s1)c1sc2ccccc2c1Cl`, the growth in [1] was 40.8%; in test [2], 65%; in test [3] it was 43.4%; in test [4], 25%; in [5], 8.39% (active); in test [6], 76.7%. Further, the growth in [7] is -2.01% (active); in test [8] it was 26.6%; in test [9], 43.2%; in test [10], 16.8%; in test [11], 17%; in [12], 12.1%. For the same compound, the growth in [13] is 51%; in test [14], 55.5%; in test [15], -5.07% (active); in [16] it was 52.1%; in [17], 17.7%; in [18] it was -1.43% (active). The figures for the growth in [19] and in test [20] were 54.6% and 11.1%, respectively.
Turning to `N#Cc1nn(-c2cc(=O)[nH]c3ccc(Br)cc23)c(N)c1C#N`, the growth in test [1] is 102%; in [2], 98.4%; in test [3], 93.3%; in [4], 83.2%; in test [5], 105%; in test [6], -90.8% (active). The growth in test [7] was 78.4%; in test [8], 101%; in test [9], 97.4%; in test [10], 80%; in [11] it was 117%; in [12] it was -12.4% (active). Besides, the growth in test [13] was 89.4%; in test [14] it was 85.3%; in [15], 115%; in test [16] it was 108%; in test [17], 101%; in test [18], 105%. Further, the growth in test [19] is 93.4%; in [20] it was 90.1%.
On to `CN1c2ccccc2S(=O)(=O)n2c(SCC(=O)Nc3nc4ccc(F)cc4s3)nnc21`, for which the growth is 97.4% in test [1]; 113% in test [2]; 93.1% in test [3]; 103% in [4]; 103% in [5]; 84.7% in test [6]. Besides, the growth was 72.2% in test [7]; 82.8% in [8]; 112% in test [9]; 114% in test [10]; 125% in test [11]; 116% in test [12]. Moreover, the growth was 98.8% in [13]; 103% in test [14]; -23.2% (active) in test [15]; 105% in [16]; 124% in test [17]; 108% in [18]. The values for the growth in test [19] and in test [20] were 86.2% and 100%, respectively.
With `C[C@H](c1nc2ccc(C#N)cc2[nH]1)[C@H]1CC[C@H]2[C@@H]3CCC4=CC(=O)CC[C@]4(C)[C@H]3CC[C@]12C`, the growth in test [1] is 59.7%; in [2] it was 78.4%; in [3] it was 94.4%; in test [4] it was 101%; in [5] it was 64%; in test [6], -9.25% (active). The growth in test [7] is 69.8%; in test [8], 63.9%; in [9] it was 67.4%; in [10] it was 79.2%; in test [11], 68.9%; in test [12], 40.8%. Further, the growth in [13] is 85.6%; in test [14], 70.1%; in [15], 64.3%; in test [16], 78.5%; in test [17] it was 48.7%; in [18], 62.9%. The growth in test [19] is 68.2%; in [20], 70.1%.
